Measured values: PubChem BioAssay (NCI)
About 83,000 compounds went through this panel and 20% of them were active in at least one assay; those are over-represented in the sample as a whole.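 Assay: single dose, 48 h. Readout: percent growth (0 = no net growth; negative = cell death). Active: <10.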 A number with no mark means an inactive call. The source made the active and inactive calls.

Test system: HL-60(TB) leukemia
Assay: NCI-60 one-dose screen, 48 h (100 = growth as untreated, 0 = no growth, -100 = all killed)
Conditions: 10 µM unless noted

Compound	growth
C=C(C)[C@@H]1CC[C@]2(C(=O)NCC(=O)O)CC[C@]3(C)[C@H](CC[C@@H]4[C@@]5(C)Cc6c([nH]c7ccccc67)C(C)(C)[C@@H]5CC[C@]43C)[C@@H]12	101%
Cc1nn2c(-c3nc4ccc(Cl)cc4[nH]3)c(-c3ccc(F)cc3)nc2s1	117%
CCn1cc(CNc2ccc(C(=O)Nc3cc4cc(OC)c(OC)cc4c(C)n3)cc2)c(C)n1	0.232% (active)
C=C1C(=O)O[C@H]2[C@H]1CC/C(COC(=O)NCCOCCOCC(=O)Nc1ccc(OC)c(C(N)=O)c1O)=C\CC[C@@]1(C)O[C@@H]21	-6.3% (active)
CNC(=O)c1cc(Oc2ccc(NC(=O)Nc3ccc(Cl)c(SC)c3)c(F)c2)ccn1	45.5%
COc1ccc(C(C)=O)cc1S(N)(=O)=O	74.7%
c1ccc(Nc2cc(-c3cccnc3)[nH]n2)cc1	89.3%
Cc1cccc(/C=C2\N=C(c3ccccc3)N(c3ccc(S(N)(=O)=O)cc3)C2=O)c1	92.7%
N#Cc1c(-c2ccc(F)cc2)nc(N=Nc2c(O)[nH]c3ccccc23)nc1N1CCOCC1	101%
Nc1c(C(=O)Nc2c(Cl)cccc2Cl)sc2nc3c(cc12)CCCC3	35%
COc1ccccc1S(=O)(=O)Nc1ccc2c3c(cc(-c4cnn(C)c4)nc13)C(=O)N2C	-30.1% (active)
COc1cc(OC)cc(-c2ccc(-c3ccc(C(=N)N)cc3)s2)c1	-57.8% (active)
COc1cc(C)c2c(=O)c3c(oc2c1)C(=O)c1c(O)c(OC)cc(O)c1C3=O	-45.4% (active)
NC(=O)NC1(C(=O)O)CCCC1	97.1%
CCC(C)(C)C(=O)O[C@H]1C[C@@H](C)C=C2C=C[C@H](C)[C@H](CC[C@@H]3C[C@@H](O)CC(=O)O3)[C@H]21	77.1%
Clc1cc(Cl)cc(Nc2ccc3c(OCCCN4CCOCC4)cccc3n2)c1	50.5%
O=C(NNC(=S)Nc1ccccc1)c1ccncc1	117%
CN1CCN(Cc2ccc(NC(=O)c3[nH]ncc3Nc3ncnc4sc5c(c34)CCCC5)cc2)CC1	-67.4% (active)
COc1ccc(-c2cc(-c3cc(OC)ccc3OC)nc(SCC(C)=O)c2C#N)cc1	86.3%
C=C(CNCCc1ccc(O)cc1)[C@@H]1CC[C@]2(COC3CCCCO3)CC[C@]3(C)[C@H](CC[C@@H]4[C@@]5(C)CCC(N)C(C)(C)[C@@H]5CC[C@]43C)[C@@H]12 (stereo not given in full)	-75.6% (active)

Compound	growth
Cc1cc(Nc2nc(-c3ccc(F)cc3)nc3ccccc23)n[nH]1	39%
COC1(OC)C2(Cl)C(Cl)=C(Cl)C1(Cl)C1COCC12 (stereo not given)	82.9%
Nc1nc2cc(O)ccc2n2cc3c(F)cccc3c12	21.7%
CCOC(=O)C1=C(c2ccccc2)N=C2SC=C(c3cccc([N+](=O)[O-])c3)N2C1c1ccc(O)cc1 (stereo not given)	107%
CC(C)(C)OC(=O)CN1CCc2c(sc3ncnc(N4CCN(c5ccc(F)cc5)CC4)c23)C1	99.5%
CCn1cc(-c2ccnc(NCCNS(=O)(=O)c3ccc(Br)cc3)c2)c(-c2cccc(OC)c2)n1	81.4%
CCN1C(=O)N(CC)C2C1NN=C1SCC(=O)N12 (stereo not given)	99.1%
Cc1ccc(C(=Nc2ccccc2)N=P(c2ccccc2)(c2ccccc2)c2ccccc2)cc1	-4.41% (active)
O=C1NC(Cc2c[nH]c3ccccc23)C(=O)N1Cc1ccc(Cl)cc1 (stereo not given)	74%
O=C(O)c1cc2ccccc2cc1Nc1ccccc1	93.3%
Cc1c2ccccc2nc2cc3c(cc12)[C@H]1CC[C@]2(C)C(=O)CC[C@H]2[C@@H]1CC3	97.1%
C=CCn1c(SCC(=O)Nc2ccc(C(=O)/C=C/c3ccc(OC)cc3)cc2)nnc1-c1ccccc1	88.5%
COc1ccc(-c2csc(NC(=O)c3cc(O)c(O)c(O)c3)n2)cc1	62.4%
Cc1cc2nc3c4cc(C=O)ccc4n(CCN(C)C)c3nc2cc1C	16.9%
Cc1ccc2c(O)c(O)cc(NC(C)CCCN)c2n1 (stereo not given)	28.3%
COC(=O)C1=C(C(=O)Nc2cccnc2)C2OC1(C(Cc1ccccc1)Oc1ccccc1)C1OC21 (stereo not given)	-56.2% (active)
COc1cc(N2C(=O)C=CC2=O)ccc1N1C(=O)C=CC1=O	82.9%
COc1cc(/C=C/c2cc(/C=C/c3ccc(O)c(OC)c3)n(C(N)=O)n2)ccc1O	-25.1% (active)
CCCCCCCCCCCC1=NCCCN1CCCC	104%
Nc1c(C(=O)Nc2cccc3c2OCCO3)sc2nc3c(cc12)C(=O)CCC3	12.4%
